Where “and” joins values, the source holds several entries; their conditions need not be identical. Identical values can stand only once. Records with an inconclusive call do not appear. Where a call stands in place of a potency, no number is given. Calls of active or inactive are those of the source. Calls follow the shape of the dose curve; as a rule, active = well fitted curve in the direction sought with a large enough effect; inconclusive = small, poorly fitted or top-dose-only effect, or another doubt; inactive = no such curve, though single readings can be large; an effect the other way counts as inactive or inconclusive.
Experiments:
[1] = molecular target: ATP-dependent 6-phosphofructokinase (Trypanosoma brucei brucei) (UniProt O15648); assay: qHTS Assay to Find Inhibitors of T. brucei phosphofructokinase: hit validation (AID 492961); also: series mostly up to about 51 µM
Sequence of ATP-dependent 6-phosphofructokinase (Trypanosoma brucei brucei) (O15648 whole entry, looked up): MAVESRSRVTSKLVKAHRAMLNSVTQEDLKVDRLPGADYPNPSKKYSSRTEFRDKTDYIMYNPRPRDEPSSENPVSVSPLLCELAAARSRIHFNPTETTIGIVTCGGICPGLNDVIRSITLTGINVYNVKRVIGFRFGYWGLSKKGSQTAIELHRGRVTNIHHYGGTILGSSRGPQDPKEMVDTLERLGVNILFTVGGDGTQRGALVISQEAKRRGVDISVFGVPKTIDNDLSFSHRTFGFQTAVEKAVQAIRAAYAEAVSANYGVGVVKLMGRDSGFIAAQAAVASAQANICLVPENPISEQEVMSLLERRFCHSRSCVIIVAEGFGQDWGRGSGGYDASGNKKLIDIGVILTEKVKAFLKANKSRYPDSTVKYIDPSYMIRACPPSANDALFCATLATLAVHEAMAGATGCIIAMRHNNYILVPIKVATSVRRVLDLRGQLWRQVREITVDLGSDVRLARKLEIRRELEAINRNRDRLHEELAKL
In short: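 Luminescence from ADP-Glo reports ADP generated as T. brucei PFK (1.25 nM) phosphorylates 0.5 mM fructose-6-phosphate using 0.1 mM ATP. Reactions ran 45 min at room temperature, pH 8.0.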

[2] = molecular target: Ubiquitin carboxyl-terminal hydrolase 1 (Homo sapiens) (UniProt O94782); assay: Inhibitors of USP1/UAF1: Pilot qHTS (AID 504865); also: nearly all actives have a fitted effect of over 35% in size; also: potency is read from the fitted curve at half-maximal effect
Sequence of Ubiquitin carboxyl-terminal hydrolase 1 (Homo sapiens) (O94782 whole entry, looked up): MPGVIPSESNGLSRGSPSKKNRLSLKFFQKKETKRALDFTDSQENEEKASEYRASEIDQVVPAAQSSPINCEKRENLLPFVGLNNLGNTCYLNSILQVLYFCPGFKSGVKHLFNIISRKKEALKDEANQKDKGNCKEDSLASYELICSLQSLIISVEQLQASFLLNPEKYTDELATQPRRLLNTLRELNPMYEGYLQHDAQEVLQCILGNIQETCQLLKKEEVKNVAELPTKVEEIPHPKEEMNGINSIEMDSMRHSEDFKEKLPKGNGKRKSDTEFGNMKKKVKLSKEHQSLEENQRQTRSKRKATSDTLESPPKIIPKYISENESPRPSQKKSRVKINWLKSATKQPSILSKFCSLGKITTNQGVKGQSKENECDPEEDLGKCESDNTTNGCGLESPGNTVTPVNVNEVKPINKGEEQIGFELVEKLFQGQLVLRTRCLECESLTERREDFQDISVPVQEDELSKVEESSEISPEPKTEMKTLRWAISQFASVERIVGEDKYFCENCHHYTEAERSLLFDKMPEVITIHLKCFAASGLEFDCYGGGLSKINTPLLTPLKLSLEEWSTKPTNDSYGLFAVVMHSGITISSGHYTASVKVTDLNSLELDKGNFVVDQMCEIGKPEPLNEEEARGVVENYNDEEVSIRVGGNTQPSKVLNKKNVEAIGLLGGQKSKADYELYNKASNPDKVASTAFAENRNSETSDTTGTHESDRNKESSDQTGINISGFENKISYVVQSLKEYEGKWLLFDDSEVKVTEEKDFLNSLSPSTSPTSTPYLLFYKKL
In short: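 1nM USP1/UAF1 + cpd, 15 min RT; start w/ Ub-Rho 150nM final; kinetic FL 480/540 nm, 6 reads q60 s. Buffer 50mM HEPES pH 7.8, 0.5mM EDTA, 1mM TCEP, 0.01% Tween-20, 0.1 mg/ml BSA.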

SMILES | Potency [1] | Potency [2]
COc1ccc(C(=O)c2ccccc2O)c(O)c1 | inactive | inactive
C=C[C@@]1(C)CC(=O)[C@]2(O)[C@@]3(C)[C@@H](O)CCC(C)(C)[C@@H]3[C@H](O)[C@H](OC(C)=O)[C@@]2(C)O1 | inactive | inactive
CC(=O)O[C@]1(C(C)=O)CC[C@H]2[C@@H]3C=C(Cl)C4=CC(=O)CC[C@]4(C)[C@H]3CC[C@@]21C | inactive | inactive
OC1C(O)C(O)C(O)C(O)C1O (stereo unspecified) | inactive | inactive
CCOC(=O)C(C#N)=C(c1ccccc1)c1ccccc1 | inactive | 
C[N+]1(CC2COC(c3ccccc3)(C3CCCCC3)O2)CCCCC1 (stereo unspecified) | inactive | inactive
Cc1ccc(S(=O)(=O)NC(=O)NC2CCCC2)cc1 | inactive | inactive
COc1cc(NS(=O)(=O)c2ccc(N)cc2)ncn1 | inactive | inactive
Cc1cc2c(OCC(CNC(C)(C)C)OC(=O)c3ccccc3)cccc2[nH]1 (stereo unspecified) | inactive | inactive
COc1ccc(-c2cc(C(F)F)nn2-c2ccc(S(N)(=O)=O)cc2)cc1F | inactive | inactive
CCN(CC)CCOc1ccc2c(c1)C(=O)c1cc(OCCN(CC)CC)ccc1-2 | inactive | inactive
CC(C)NCC(O)c1ccc2ccccc2c1 (stereo unspecified) | inactive | inactive
Cc1cccc(C)c1NC(=O)CN1CCCCCC1 | inactive | inactive
COc1cc(C(=S)N2CCOCC2)ccc1O | inactive | inactive
CC(C)CCCC(C)N (stereo unspecified) | inactive | inactive
CC(=O)NCCCCCC(=O)O | inactive | inactive
NC(=O)c1ccccc1O | inactive | inactive
C=CCN1CCc2nc(N)sc2CC1 | inactive | inactive
CC(C)=CCOc1ccc(/C=C/C(=O)c2ccc(OCC=C(C)C)cc2OCC(=O)O)cc1 | inactive | 79.4 µM (active)

SMILES | Potency [1] | Potency [2]
CC(C)(C)NC[C@H](O)COc1cccc2c1CCCC2=O | inactive | inactive
CC(=O)Oc1ccc(C)cc1 | inactive | inactive
CCOc1ccccc1C(N)=O | inactive | inactive
N#CCC(=O)NN | inactive | inactive
Oc1c(Cl)cc(Cl)c(Cl)c1Cc1c(O)c(Cl)cc(Cl)c1Cl | inactive | 79.4 µM (active) and 31.6 µM (active)
CN(C)CCC[C@@]1(c2ccc(F)cc2)OCc2cc(C#N)ccc21 | inactive | inactive
COc1ccc(CCN(C)CCCN2CCc3cc(OC)c(OC)cc3CC2=O)cc1OC | inactive | inactive
CCCCNC(=O)NS(=O)(=O)c1ccc(N)cc1 | inactive | inactive
O=C(CCCN1CC=C(n2c(=O)[nH]c3ccccc32)CC1)c1ccc(F)cc1 | inactive | inactive
Cc1c[nH]c2ccccc12 | inactive | inactive
Cc1ccc2c(Br)cc(Br)c(O)c2n1 | inactive | inactive
COc1ccc(CN(CCN(C)C)c2ncccn2)cc1 | inactive | inactive
CC(=O)NO | inactive | inactive
Cc1cc(C)cc(OCC2CNC(=O)O2)c1 (stereo unspecified) | inactive | inactive
CNCCc1ccccn1 | inactive | inactive
CCCCNc1ccc(C(=O)OCCOCCOCCOCCOCCOCCOCCOCCOCCOC)cc1 | inactive | inactive
Cl/C(=C\n1cncn1)c1ccc(Cl)cc1Cl | inactive | inactive
COc1cc(O)c(C(=O)c2ccccc2)cc1S(=O)(=O)O | inactive | inactive
CC(C)[N+](C)(C)CC(O)COc1cccc2ccccc12 (stereo unspecified) | inactive | inactive

SMILES | Potency [1] | Potency [2]
CC(=O)Nc1ccc(OCC(O)CNC(C)C)cc1 (stereo unspecified) | inactive | inactive
CN1CCN(CCC(=O)N2c3ccccc3Sc3ccc(C(F)(F)F)cc32)CC1 | inactive | inactive
CCC1Nc2cc(Cl)c(S(N)(=O)=O)cc2S(=O)(=O)N1 (stereo unspecified) | inactive | inactive
Nc1ccc(S(=O)(=O)Nc2cnc3ccccc3n2)cc1 | inactive | inactive
CN1CCN(c2c(F)cc3c(=O)c(C(=O)O)cn4c3c2SCC4)CC1 | inactive | inactive
NS(=O)(=O)c1ccc(Cl)c(S(N)(=O)=O)c1 | inactive | inactive
CC(=O)O[C@H]1C[C@@H]2CC[C@@H]3[C@H](CC[C@@]4(C)[C@H]3C[C@H]([N+]3(C)CCCCC3)[C@@H]4OC(C)=O)[C@@]2(C)C[C@@H]1N1CCCCC1 | inactive | inactive
CCc1ccc(C(=O)C(C)CN2CCCCC2)cc1 (stereo unspecified) | inactive | inactive
C/C=C/C=N/NC(=O)c1ccncc1 | inactive | inactive
O=C(O)Cc1csc(-c2ccc(Cl)cc2)n1 | inactive | inactive
Nc1nc(N)c(-c2ccccc2)s1 | inactive | inactive
COc1cc(C(=O)N2CCCCCCC2)cc(OC)c1OC | inactive | inactive
CCCCCN=C(N)N/N=C/c1c[nH]c2ccc(OC)cc12 | inactive | inactive
CCc1oc2ccccc2c1C(=O)c1cc(I)c(O)c(I)c1 | inactive | 39.8 µM (active)
CC(=O)Nc1ccc(S(=O)(=O)Nc2ccc([N+](=O)[O-])cc2)cc1 | inactive | inactive
c1ccc(-c2nc[nH]c2-c2ccccc2)cc1 | inactive | inactive
CC(=O)NC(=O)c1ccccc1O | inactive | inactive
Nc1ccc(C(=O)NCC(=O)O)cc1 | inactive | inactive
